Screening data deposited in PubChem by National Center for Advancing Translational Sciences (NCATS).
Anesthetic bind: binds horse apoferritin like a general anesthetic; P02791; apoferritin/1-aminoanthracene competitive binding, fluorescence; Potency, µM (highest dose often 77.5 µM), without a hit: top-dose activity change, negative = displacement, hits mostly inhibitors; 350,000 tested, 0.074% active; AID 485281; further: potency means the concentration at half of the fitted maximal effect; on the % scale 0 is the no-effect control and ±100 the full control effect; nearly all actives have a fitted effect of over 20% in size
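10 uM apoferritin + 50% sat. 1-AMA, PBS; cpd 10 min RT; Ex380/Em535 endpoint; normalized to free probe vs complex; 4-param Hill fit; propofol titration as pos. ctrl.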
Giardia killer: kills Giardia lamblia; Giardia lamblia trophozoite viability; activity change, % at 7.66 µM, hits read low; 340,000 tested, 0.15% active; in the data active means activity change below about -80%; inconclusive means between about -30% and that limit;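 further: parasites exposed to compound for two days anaerobically before the ATP read; on the % scale 0 is the no-effect control and ±100 the full control effect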
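ATP-content bioluminescence gauges trophozoite survival. Cells (100/well) receive compound and incubate anaerobically for 48 hrs at 37 deg C; detection reagent follows for 15-30 min at room temperature.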
A549 tox-1: kills or reduces viability of A549 cells in Nrf2 counter-screen | A549 ARE-Fluc cells, CellTiter-Fluor viability, 18-24 h | Potency, µM (doses to about 46 µM), for inactives: at the highest dose activity change, negative = cytotoxicity, most hits filed as inhibitors | 390,000 tested, 0.16% active; further: potency means the concentration at half of the fitted maximal effect; on the % scale 0 is the no-effect control and ±100 the full control effect
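A549 ARE_Fluc cells in 5% FBS OPTI-MEM were exposed to compounds in concentration-response for 18-24 h at 37 deg C. Viability was read by CellTiter-Fluor fluorescence (Ex 405/Em 525) after 30 min, before the luciferase read.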
Nrf2 ARE act: activates Nrf2 signaling | AREc32 ARE-luciferase reporter (MCF7-derived line), luminescence, 24 h | Potency, µM (titrated, usually from 46.1 µM), for the others: at the highest dose activation, most hits filed as activators | 410,000 tested, 0.31% active | AID 624171; further: potency means the concentration at half of the fitted maximal effect; % of control where 0% means no effect; nearly all actives have a fitted effect of over 65% in size
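For detection, Steady-Glo was added and plates sat 30 min at RT; before that, AREc32_Fluc cells grown overnight in OPTI-MEM/5% FBS had been treated with 23 nL compound for 24 hr at 37 deg C.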
mIDH1 inhibitor: human IDH1 R132H inhibition; O75874; IDH1-R132H enzyme, NADPH consumption, diaphorase/resazurin fluorescence; Potency, µM (top dose mostly 76.6 µM), without a hit: top-dose activity change, negative = inhibition, actives largely listed as inhibitors; 390,000 tested, 0.093% active; further: potency means the concentration at half of the fitted maximal effect; on the % scale 0 is the no-effect control and ±100 the full control effect; nearly all actives have a fitted effect of over 65% in size
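IDH1-R132H (0.5 ug/mL dispensed) in pH 7.5 Tris buffer was preincubated 30 min with compound, then given a substrate mix of 0.016 mM NADPH and 2 mM alpha-KG for 80 min at room temperature; remaining NADPH was read by diaphorase/resazurin fluorescence.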
Nrf2 block: Nrf2 pathway inhibition. A549 ARE-Fluc reporter, luciferase luminescence, 18-24 h. AID 504444. 360,000 tested, 2.1% active. Potency, µM (top dose mostly 46 µM), for the others: at the highest dose activity change, negative = inhibition, actives largely listed as inhibitors; further: potency means the concentration at half of the fitted maximal effect; on the % scale 0 is the no-effect control and ±100 the full control effect; nearly all actives have a fitted effect of over 60% in size
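Reporter: ARE-Fluc in A549. Exposure: 18-24 h, 37 °C, 5% CO2, 5% FBS OPTI-MEM. Readouts: fluorescent cytotoxicity (CellTiter-Fluor), then luminescent Nrf2 signal after BugLite.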
FLuc counter 3: blocks purified firefly luciferase in Nrf2 counterscreen | shares compounds with Nrf2 block | purified firefly luciferase, luminescence inhibition | Potency, µM (titrated, usually from 57.5 µM), for the others: at the top dose activity change, negative = inhibition, usual class: inhibitors | 1,400 tested, 4% active | AID 720522; further: potency means the concentration at half of the fitted maximal effect; on the % scale 0 is the no-effect control and ±100 the full control effect; nearly all actives have a fitted effect of over 65% in size
Target sequence (P08659 whole entry, looked up): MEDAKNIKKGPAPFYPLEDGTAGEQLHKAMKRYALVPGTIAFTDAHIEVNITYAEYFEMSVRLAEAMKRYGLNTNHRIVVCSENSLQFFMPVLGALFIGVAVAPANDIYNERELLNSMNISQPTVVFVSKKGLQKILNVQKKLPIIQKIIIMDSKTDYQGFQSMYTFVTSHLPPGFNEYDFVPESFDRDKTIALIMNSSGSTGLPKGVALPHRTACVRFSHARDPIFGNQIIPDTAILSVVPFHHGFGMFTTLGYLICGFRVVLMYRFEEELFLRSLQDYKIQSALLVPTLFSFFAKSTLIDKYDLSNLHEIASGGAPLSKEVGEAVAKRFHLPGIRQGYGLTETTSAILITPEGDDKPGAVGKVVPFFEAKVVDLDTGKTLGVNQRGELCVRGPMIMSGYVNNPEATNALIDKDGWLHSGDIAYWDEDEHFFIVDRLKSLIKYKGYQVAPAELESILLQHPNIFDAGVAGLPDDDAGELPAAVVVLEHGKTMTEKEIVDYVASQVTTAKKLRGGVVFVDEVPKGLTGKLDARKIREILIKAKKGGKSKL
A549 tox-2: A549 cytotoxicity, Nrf2 inhibitor counterscreen. shares compounds with Nrf2 block. A549 ARE-Fluc cells, cytotoxicity counterscreen. Potency, µM (series often up to 46.1 µM), for inactives: top-dose activity change, negative = cytotoxicity, hits mostly inhibitors. 1,400 tested, 2% active. AID 720523;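 further: potency means the concentration at half of the fitted maximal effect; cells exposed to compounds for 18 to 24 hours; on the % scale 0 is the no-effect control and ±100 the full control effect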
ARE-Fluc inh: confirmation of Nrf2 inhibitors in A549 ARE reporter cells | Potency, µM (top dose mostly 46.1 µM), for inactives: top-dose activity change, negative = inhibition, hits mostly inhibitors | 1,400 tested, 74% active | shares compounds with Nrf2 block | A549 ARE-firefly luciferase reporter, luminescence; further: potency means the concentration at half of the fitted maximal effect; on the % scale 0 is the no-effect control and ±100 the full control effect; nearly all actives have a fitted effect of over 65% in size
Starred values were filed as active, the others as inactive; ? = inconclusive; / = no result shown. Most compounds without a hit are left out; they make up all but 2.3% or so of the library. Unless noted, the call rests on the fitted dose curve; in most records, active means well fitted curve in the direction sought with a large enough effect; inconclusive means small, poorly fitted or top-dose-only effect, or another doubt; inactive means no such curve, though single readings can be large; an effect the other way counts as inactive or inconclusive.

SMILES	Anesthetic bind	Giardia killer	A549 tox-1	Nrf2 ARE act	mIDH1 inhibitor	Nrf2 block	FLuc counter 3	A549 tox-2	ARE-Fluc inh
N#C/C(=C/c1ccc(Sc2nc3ccccc3[nH]2)o1)c1ccccc1F	-3%	-18	?	16%	0%	?	/	/	/
COc1ccc(-c2noc(CCCCC(=O)N3CCN(c4cc(C)ccc4C)CC3)n2)cc1	/	-8	-22%	-1%	2%	3.7µM*	-21%	-9%	7.3µM*
CCOC(=O)N1CCc2c(sc(NC(=O)c3ccc(S(=O)(=O)N4CCCC4)cc3)c2C#N)C1	-8%	5	-28%	1%	16%	7.3µM*	-28%	-29%	7.3µM*
Cc1ccnc2c1ccc1cccnc12	/	1	?	18%	12%	?	-17%	?	/
Cc1ccc2nc(-c3ccc(Cl)c(NC(=O)c4cccc([N+](=O)[O-])c4C)c3)oc2c1	7%	/	5%	0%	3%	?	/	/	/
COc1ccc(CNc2ncnc3c2[nH]c2ccccc23)cc1	-7%	16	-19%	8%	-6%	4.6µM*	?	-20%	5.2µM*
CCC(=O)NCCCCCCNC(=O)CC	2%	9	-1%	0%	2%	8%	/	/	/
CCOC(=O)C1=C(CSc2nc3ccccc3s2)NC(=O)NC1c1ccc(OC)cc1 (stereo unspecified)	?	1	?	0%	-3%	5.8µM*	-20%	?	/
CCc1ccccc1OCC(=O)Nc1nc(-c2cccnc2)cs1	-2%	-11	?	5%	-11%	7.3µM*	-19%	?	?
Cc1cc(-n2c(C)cc(C(=O)CSc3ncnc4ccccc34)c2C)no1	?	1	?	6%	14%	4.6µM*	?	-2%	16µM*
Cc1ccc(C(C(=O)NC2CCCCC2)N(Cc2cccnc2)C(=O)C2COc3ccccc3O2)o1 (stereo unspecified)	?	-4	2%	0%	-19%	2%	/	/	/
Cn1c(N)c(C(=O)CSc2nn(-c3ccccc3)c(=S)s2)c(=O)n(C)c1=O	/	9	-16%	0%	3%	7.3µM*	-10%	-12%	9.2µM*
Cc1ccc2[nH]cc(/C=C/c3cc[n+](C)cc3)c2c1	68%	-4	-42%	11%	-2%	1.8µM*	0%	-30%	1.3µM*
O=C(c1ccc(S(=O)(=O)Nc2ccc(F)cc2)cc1)N1CCN(c2ccccn2)CC1	-13%	38	?	2%	3%	2.9µM*	-1%	-5%	15µM*
Cc1cc2[nH]c3c(=O)n(Cc4ccccc4F)ncc3c2s1	/	/	0%	/	/	-17%	/	/	/
CCc1ccc(N=c2c([N+](=O)[O-])nn(-c3ccccc3)n2O)cc1	-20%	?	-18%	16%	3%	-14%	/	/	/
Nc1nc(CSC(=S)N2CCOCC2)nc(Nc2ccccc2)n1	-13%	-15	8%	12%	3%	?	/	/	/
